The results in this text go back to PubChem BioAssay (Tox21).

Where a structure was tested more than once in an assay, its records may differ in their call. Active and inactive are the calls of the source. A call without a number means that no potency is given here. The call rests on the fitted dose curve; in most records, active means well fitted activation curve with a large enough effect in the repeat runs; inconclusive means weak or mixed curves; inactive means flat fitted curve, though single readings scatter.
Potency means the concentration at half of the fitted maximal effect.

This assay can be described thus: A CellTox Green Cytotoxicity Assay to monitor cytotoxicity in HepG2 cells - 0 hour (AID 1224882). Further: nearly all actives have a fitted effect of over 35% in size. The note with it: CellTox Green fluorescence; series mostly up to 76.8 µM. Summed up:
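Using 1536-well format, dye-containing HepG2 suspension was seeded, allowed 5 h at 37 C/5% CO2, dosed by pintool with compounds, positive and negative controls, and imaged for fluorescence across 40 h.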
For the compound `CC(C)=CC1C(C(=O)OCc2cccc(Oc3ccccc3)c2)C1(C)C` (stereo unspecified), the Potency result was “inactive”.

Turning to `CNC(=O)Oc1cccc2c1OC(C)(C)C2`, the Potency entry is “inactive”.

For the compound `CN(C)c1ccccc1`, the Potency result is “inactive”.

Turning to `Cc1ccc([N+](=O)[O-])cc1`, the Potency result was “inactive”.

For the compound `CSc1nc(NC(C)C)nc(NC(C)C)n1`, the Potency entry was “inactive”.

Turning to `CNC(=O)CSP(=S)(OC)OC`, the Potency entry was “inactive”.

Turning to `CCCCCCCCCc1ccc(O)cc1`, the Potency entry was “inactive”.

Consider `C[N+](C)(C)CC(=O)O`, for which the Potency result is “inactive”.

With `Oc1ccc(Cl)cc1Cc1ccccc1`, the Potency result is “inactive”.

For the compound `CS(=O)(=O)NC(=O)c1cc(Oc2ccc(C(F)(F)F)cc2Cl)ccc1[N+](=O)[O-]`, the Potency result was “inactive”.

As for `NC(=O)CN1CCCC1=O`, the Potency result was “inactive”.

Turning to `CC1(C)C(C(=O)OC(C#N)c2cccc(Oc3ccccc3)c2)C1(C)C` (stereo unspecified), the Potency result is “inactive”.

As for `O=P(OCCCl)(OCCCl)OCCCl`, the Potency entry is “inactive”.

As for `OCCOCCO`, the Potency result is “inactive”.

With `O=C(O)c1nn(Cc2ccc(Cl)cc2Cl)c2ccccc12`, the Potency result is “inactive”.

In the case of `O=C1CCCO1`, the Potency entry is “inactive”.

For the compound `CC(C)(C#N)N=NC(C)(C)C#N`, the Potency entry was “inactive”.

Regarding `CCOP(=S)(OCC)SCn1c(=O)oc2cc(Cl)ccc21`, the Potency entry is “inactive”.

`CCCCCCCCCC(CC)c1ccc(S(=O)(=O)O)cc1` (stereo unspecified): the Potency result is “inactive”.

Consider `ClC(Cl)(Cl)Br`, for which the Potency entry is “inactive”.

In the case of `CCCCOC(=O)COC(=O)c1ccccc1C(=O)OCCCC`, the Potency entry was “inactive”.

Consider `Nc1ccc2ccccc2c1`, for which the Potency result was “inactive”.

As to `Cn1c(-c2ccccc2)cc(-c2ccccc2)[n+]1C`, the Potency entry is “inactive”.

Take `ClCC(Cl)CCl`: the Potency result was “inactive”.

For `CCOP(=O)(OCC)OCC`, the Potency result is “inactive”.

On to `C[C@]12CCC(=O)C=C1CC[C@@H]1[C@@H]2CC[C@@]2(C)[C@H]1CC[C@]2(C)O`, for which the Potency is 19.7 µM (active) and inactive.
